From PubChem BioAssay
TSHR antag = antagonists of human thyroid stimulating hormone receptor; P16473; TSHR-expressing cells, TSH-stimulated cAMP HTRF, 2 h; stronger effect = lower value; activity change, negative = inhibition, % at 11.5 µM; 330,000 compounds, 0.2% hits;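 active means activity change below a set negative limit, meaning inhibition stronger than a set level, cut at about -70% in these data; inconclusive means activity change between two set negative limits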
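TSHR-expressing cells were treated with compounds, then stimulated with TSH at EC80 (4nM final) for 2 hours at 37 deg C. Cellular cAMP was measured by HTRF competition between lysate cAMP and cAMP-d2 for a cryptate-labelled anti-cAMP antibody.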
RORgamma inh = blocks mouse ROR gamma transcriptional activity | Potency, µM (doses to about 53.6 µM), inactives show top-dose activity change, negative = inhibition, hits mostly inhibitors | Drosophila S2 Gal4-RORgamma UAS-luciferase reporter, 20 h | AID 2551 | 310,000 compounds, 5.4% hits; further: potency means the concentration at half of the fitted maximal effect; nearly all actives have a fitted effect of over 60% in size
Target sequence (P51450 whole entry, looked up, the tested form may be a part): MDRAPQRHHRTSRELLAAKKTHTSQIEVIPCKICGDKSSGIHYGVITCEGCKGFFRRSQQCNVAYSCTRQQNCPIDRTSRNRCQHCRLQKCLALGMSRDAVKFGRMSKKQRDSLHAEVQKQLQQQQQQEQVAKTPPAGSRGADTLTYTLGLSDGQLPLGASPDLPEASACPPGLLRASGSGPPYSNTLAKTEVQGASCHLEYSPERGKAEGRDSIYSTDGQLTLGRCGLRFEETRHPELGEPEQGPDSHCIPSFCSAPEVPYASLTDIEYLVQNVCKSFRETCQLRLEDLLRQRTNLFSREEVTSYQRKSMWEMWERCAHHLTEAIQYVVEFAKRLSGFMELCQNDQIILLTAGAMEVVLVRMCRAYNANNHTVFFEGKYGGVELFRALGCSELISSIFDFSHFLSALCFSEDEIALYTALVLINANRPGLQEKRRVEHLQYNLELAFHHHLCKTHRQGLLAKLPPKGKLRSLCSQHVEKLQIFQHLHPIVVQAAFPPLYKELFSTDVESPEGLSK
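Stably transfected Drosophila Schneider cells are the test system, with ROR gamma fused to Gal4 and luciferase under UAS control; luminescence is read after 20 hr of 700 uM copper sulfate induction at ambient temperature.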
Gal4-VP16 FLuc = inhibits Gal4-VP16 luciferase reporter, ROR gamma counter-screen; Drosophila S2 Gal4-VP16 UAS-luciferase, luminescence, 20 h; Potency, µM (series often up to 53.6 µM), inactives show at the highest dose activity, negative = inhibition, most hits filed as inhibitors; 310,000 compounds, 3.5% hits; AID 2546;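 further: Gal4-VP16 expression switched on by copper sulfate through the metallothionein promoter; potency means the concentration at half of the fitted maximal effect; nearly all actives have a fitted effect of over 50% in size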
ELG1 DNA repair = blocks ELG1-dependent DNA repair in HEK293T cells | 330,000 compounds, 2.3% hits | Potency, µM (titrated, usually from 46.1 µM), without a hit: at the top dose activity change, negative = inhibition, most hits filed as inhibitors | HEK293T ELG1-luciferase reporter, luminescence, 16 h; DNA damage induced by 5-fluorouridine | AID 504467; further: potency means the concentration at half of the fitted maximal effect; nearly all actives have a fitted effect of over 55% in size
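Reporter activity after DNA damage by 5-fluorouridine is monitored. Compound-treated cells incubate 16 hr at 37 °C, then ONE-Glo is added for 30 min before luminescence reading.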
FBPA coupling cs = coupling enzyme interference in Giardia aldolase counter-screen; coupling enzyme system counterscreen, AmpLite Red fluorescence; activity change, negative = inhibition, % at 58.2 µM, hits read low; 290,000 compounds, 0.67% hits; AID 2472; in the data active means activity change below about -30%
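Final compound at 57.5 uM, incubated 10 min at RT with coupling enzyme reagent (glyceraldehyde-3-phosphate), then 20 min with substrate and AmpLite Red detection. Fluorescence read at 525/598 nm; tests interference with the coupling assay, not aldolase inhibition.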
* = called active by the depositor; ? = inconclusive; / = no result given; ! = a repeat was not active; [ ] = remark or other dose. An excerpt weighted towards active compounds, which were near 8% of everything screened. Unless noted, the call rests on the fitted dose curve; in most records, active means well fitted curve in the direction sought with a large enough effect; inconclusive means small, poorly fitted or top-dose-only effect, or another doubt; inactive means no such curve, though single readings can be large; an effect the other way counts as inactive or inconclusive. On the % scale 0 is the no-effect control and ±100 the full control effect.

SMILES | TSHR antag | RORgamma inh | Gal4-VP16 FLuc | ELG1 DNA repair | FBPA coupling cs
CNc1nc2ccccc2n1CC(=O)c1ccccc1 | 4.4 | -12.9% | 11.4% | ? | 1.8
Oc1c(/C=C/C=C/C=Nc2ccccc2)sc(=S)n1Cc1ccccc1 | -2.6 | 0.6% | -5.3% | ? | -9.9
COC(=O)c1ccc(C(NC(=O)OCc2ccccc2)/C(I)=C/[C@@H](C)C(=O)NCC2CC2)cc1 (stereo not given in full) | / | ? | 9.3% | / | -0.2
Cc1cc(OCC(=O)N2CCN(c3ccccn3)CC2)c(C)cc1Br | -6.5 | -9.4% | 0.8% | -7.3% | /
Cc1ccc(Cl)cc1N1CCN(C(=O)CN2C(=O)c3cccc4cccc2c34)CC1 | 9.3 | -8.5% | -18.7% | 20.6µM* | 2.2
CCOC(=O)c1cc(-c2c(Cl)cccc2Cl)no1 | 17.4 | 7.4% | -1.1% | 13µM* | -6.8
CC(=O)Nc1sc(C)c(C)c1C(=O)OCC(=O)NCc1ccc(F)cc1 | 1.8 | / | / | 4.0% | /
Cc1ccccc1NC1=NC(=S)N(c2ccccc2)C12CCCCC2 | -32.9 | 3.55µM* | ? | -25.4% | 0.2
C/C(CC(=O)Nc1ccc(N(C)C)cc1)=N\NC(=O)c1ccccc1O | 0.3 | 23.4%[1.91 µM] | ? | ? | 0.7
O=C(NCCc1nnc2ccc(NCCCN3CCOCC3)nn12)c1ccccc1F | 1.5 | -11.5% | 1.2% | -1.2% | 0.8
CCOCC(=O)Nc1nc2ccc(OCC)cc2s1 | 20.2 | ? | ? | ? | 3.7
O=c1c2nncn2c2cccnc2n1CCNc1ncc(C(F)(F)F)cc1Cl | ? | 1.2% | -5.2% | -4.9% | 4.1
N#C/C(=C\c1ccc(O)c(O)c1)C(=O)NCCCc1ccccc1 | -20.0 | 22.4µM*! | 11.2µM* | -5.5% | 6.4
COCc1nc2ccccc2n1Cc1cccc(C)c1 | 1.5 | 12.6µM* | 2.1% | 15.3% | 4.2
COc1ccc2ccccc2c1/C=N/NC(=S)NCCN1CCOCC1 | -4.2 | 4.47µM* | 4.47µM* | ? | -2.0
C#CCN1C(=O)S/C(=C\c2ccc(-c3ccc(Cl)c(C(=O)O)c3)o2)C1=O | -30.2 | -9.8%[1.91 µM] | 1.26µM* | ? | 8.9
N#CC1=C(N)NC(=S)C(C(N)=O)C1c1ccc([N+](=O)[O-])cc1 (stereo not given) | -3.2 | ? | 12.6µM* | 8.5% | 5.5
CS(=O)(=O)c1cnc2c(S(=O)(=O)c3ccccc3)cnn2c1N | 24.0 | 13.6% | 7.9% | 1.7% | -0.1
Cc1c(Cl)sn(-c2ccc(Cl)cc2)c1=O | -87.8* | 1.58µM* | 2.82µM* | ? | 6.8
C=CCOc1ccc(C2N3CC4(CC)CN2CC(CC)(C3)C4=O)cc1 (stereo not given) | -10.5 | -4.3% | -1.3% | -19.3% | 3.3
COc1cc(OC)c(OC)cc1/C=N/NC(=S)NCCN1CCOCC1 | -4.0 | 3.98µM* | 7.08µM* | -1.4% | 0.5
c1csc(C2=Nn3c(nnc3-c3ccncc3)SC2)c1 | 0.3 | 10.4% | ? | 1.12µM* | /
CC(C)CC(=O)NC(=S)Nc1ccc(NC(=O)c2cccs2)cc1 | 8.3 | ? | 5.7% | 0.0% | 4.1
O=C(C1CCC(CNS(=O)(=O)c2cccs2)CC1)N1CCN(c2ccc(Cl)cc2)CC1 (stereo not given) | -30.6 | -18.2% | ? | ? | /
CCN1CCN(C(c2cccs2)C(C)NC(=S)Nc2cccc(C)c2C)CC1 (stereo not given) | -5.2 | 11.2µM* | -3.2% | 1.1% | 0.9
CC(C)(C)c1ccc(C(=O)Nc2ccc(Cl)cc2)cc1 | 0.5 | 3.1% | -4.7% | ? | -0.6
COC(=O)/C(=C/Nc1ccc(O)cc1)[N+](=O)[O-] | -11.3 | ? | -76.5% | -17.8% | -35.7*
Cc1cc(=O)[nH]c(-c2ccc(C(F)(F)F)cc2)n1 | -0.7 | 35.5% | -7.6% | 0.6% | 0.4
S=C(Nc1ccccc1)Nc1ccc(OCc2ccccc2)cc1 | 2.5 | 11.2µM* | -6.8% | 1.2% | -0.4
Cc1ccc(S(=O)(=O)NCc2ccncc2)cc1C | -34.1 | 11.2µM* | 3.98µM* | 19.0% | -0.6
